Source: the supplement of paper PMC6992640
Where a name gives a salt, the structure may show the parent alone. ± gives the standard deviation of the averaged measurements.

Key:
Experiment in all cases: cell viability (% of vehicle); higher = less cytotoxic
Conditions in all cases: 10 µM; 72 h
HCI01 = tested on: HCI01 (cells of a triple-negative basal-like breast cancer xenograft)
HCI03 = tested on: HCI03 (cells of an ER-positive luminal breast cancer xenograft)
HCI09 = tested on: HCI09 (cells of a triple-negative luminal androgen receptor type breast cancer xenograft)
HCI11 = tested on: HCI11 (cells of an ER-positive luminal breast cancer xenograft)
HCI13 = tested on: HCI13 (cells of an ER-positive luminal breast cancer xenograft)
HCI16 = tested on: HCI16 (cells of a triple-negative basal-like breast cancer xenograft)
UCD52 = tested on: UCD52 (cells of a triple-negative basal-like breast cancer xenograft)
WHIM2 = tested on: WHIM2 (cells of a triple-negative basal-like breast cancer xenograft)
WHIM30 = tested on: WHIM30 (cells of a triple-negative basal-like breast cancer xenograft)
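Further: PDX cells carrying CMV promoter-driven luciferase, viability read as total photon flux per second by IVIS imaging following D-luciferin, vehicle control 0.1% DMSO.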

| Compound | cell viability (HCI01) | cell viability (HCI03) | cell viability (HCI09) | cell viability (HCI11) | cell viability (HCI13) | cell viability (HCI16) | cell viability (UCD52) | cell viability (WHIM2) | cell viability (WHIM30) |
| --- | --- | --- | --- | --- | --- | --- | --- | --- | --- |
| CC1Cc2ccccc2N1NC(=O)c1ccc(Cl)c(S(N)(=O)=O)c1 (stereo unspecified) [Indapamide] | 98 ± 9.9 | 100 | 94.6 ± 4.7 | 88.8 | 110 ± 14 | 128 | 80.2 ± 1.6 | 107 ± 18 | 105 ± 3.4 |
| C[N+]1(C)C2CCC1CC(OC(=O)C(O)c1ccccc1)C2.[Br-] (stereo unspecified) [Homatropine Methylbromide] | 96.2 ± 1.2 | 97.6 | 89.8 ± 18 | 85.9 | 105 ± 5 | 114 | 104 ± 1.8 | 112 ± 8 | 50.8 ± 2.7 |
| CCNC1CN(CCCOC)S(=O)(=O)c2sc(S(N)(=O)=O)cc21 (stereo unspecified) [Brinzolamide] | 108 ± 12 | 142 | 97.6 ± 15 | 139 | 132 ± 16 | 100 | 88.17 ± 0.49 | 104 ± 12 | 96.6 ± 7.1 |
| S=c1nc[nH]c2nc[nH]c12 [Mercaptopurine (6-MP)] | 108 ± 4.9 | 104 | 116 ± 6 | 81.6 | 92.3 ± 12 | 74.9 | 91.6 ± 4.2 | 99.3 ± 24 | 118 ± 32 |
| O=c1ccn(C2OC(CO)C(O)C2O)c(=O)[nH]1 (stereo unspecified) [Uridine] | 106 ± 10 | 115 | 100.8 ± 0.17 | 100 | 103 ± 21 | 104 | 85.6 ± 2.8 | 89.7 ± 4.7 | 131 ± 9.8 |
| CCCC1CC(C(=O)NC(C(C)Cl)C2OC(SC)C(OP(=O)(O)O)C(O)C2O)N(C)C1 (stereo unspecified) [Clindamycin Phosphate] | 140 ± 73 | 112 | 75.6 ± 25 | 96.6 | 86.2 ± 30 | 89.1 | 73.2 ± 16 | 92.7 ± 20 | 83.5 ± 1.4 |
| COc1ccc2nc(S(=O)Cc3ncc(C)c(OC)c3C)[nH]c2c1 (stereo unspecified) [Omeprazole] | 127 ± 30 | 149 | 94.2 ± 5.6 | 102 | 94 ± 3.6 | 121 | 138 ± 16 | 99.8 ± 23 | 192 ± 5.1 |
| CCC1OC(=O)C(C)C(OC2CC(C)(OC)C(O)C(C)O2)C(C)C(OC2OC(C)CC(N(C)C)C2O)C(C)(O)CC(C)C(=NOCOCCOC)C(C)C(O)C1(C)O (stereo unspecified) [Roxithromycin] | 138 ± 34 | 147 | 113 ± 25 | 101 | 133 ± 12 | 154 | 103 ± 2.8 | 103 ± 17 | 188 ± 29 |
| CC1(O)CC(c2nc(-c3ccc4ccc(-c5ccccc5)nc4c3)c3c(N)nccn23)C1 (stereo unspecified) [Linsitinib] | 112 ± 1.2 | 109 | 73.3 ± 39 | 76.3 | 38.6 ± 4 | 127 | 71.6 ± 2.8 | 102 ± 11 | 126 ± 12 |
| CCCCNc1ccc(C(=O)OCCN(C)C)cc1.Cl [Tetracaine HCl] | 130 ± 19 | 134 | 105 ± 25 | 121 | 122 ± 19 | 99 | 90.7 ± 13 | 92.2 ± 17 | 103.43 ± 0.084 |
| CC(CCc1ccccc1)NCC(O)c1ccc(O)c(C(N)=O)c1.Cl (stereo unspecified) [Labetalol HCl] | 101 ± 12 | 106 | 95.8 ± 9.3 | 104 | 105 ± 7.3 | 112 | 85.7 ± 7 | 110 ± 15 | 111 ± 13 |
| CS(=O)(=O)c1ccc(C2=C(c3ccccc3)C(=O)OC2)cc1 [Rofecoxib] | 127 ± 8.3 | 119 | 84.3 ± 18 | 99.7 | 141 ± 20 | 96.7 | 78.7 ± 10 | 99 ± 6.9 | 84.6 ± 5.8 |
| Cl.NC1=NCC2c3ccccc3Cc3ccccc3N12 (stereo unspecified) [Epinastine HCl] | 102 ± 1.5 | 94.8 | 82.5 ± 4.8 | 95.5 | 79.4 ± 1.9 | 118 | 79 ± 1.4 | 96.5 ± 8.4 | 89.3 ± 7 |
| O=c1ccc2ccccc2o1 [Coumarin] | 110 ± 15 | 145 | 99.9 ± 6.8 | 95 | 102 ± 7.2 | 128 | 93.3 ± 14 | 113 ± 4.4 | 114 ± 2.5 |
| CCOC(=O)C(CCc1ccccc1)NC(C)C(=O)N1Cc2ccccc2CC1C(=O)O.Cl (stereo unspecified) [Quinapril HCl] | 61.5 ± 37 | 111 | 72.7 ± 10 | 94.8 | 104 ± 5.7 | 96.9 | 83.7 ± 5.6 | 95.1 ± 3.9 | 105 ± 14 |
| CC(C)C(N)C(=O)OCCOCn1cnc2c(=O)nc(N)[nH]c21.Cl (stereo unspecified) [Valaciclovir HCl] | 71.5 ± 40 | 128 | 94.3 ± 3 | 88.8 | 94.7 ± 8.2 | 106 | 91.8 ± 12 | 102 ± 19 | 169 ± 13 |
| CCCCCCOC(=O)N=C(N)c1ccc(NCc2nc3cc(C(=O)N(CCC(=O)OCC)c4ccccn4)ccc3n2C)cc1.CS(=O)(=O)O [Dabigatran etexilate mesylate] | 98.8 ± 8.5 | 126 | 81.5 ± 8.2 | 99.4 | 106 ± 23 | 94.6 | 98.4 ± 9 | 63.2 ± 3.8 | 104 ± 5.8 |
| CCC(C(C)O)n1ncn(-c2ccc(N3CCN(c4ccc(OCC5COC(Cn6cncn6)(c6ccc(F)cc6F)C5)cc4)CC3)cc2)c1=O (stereo unspecified) [Posaconazole] | 123 ± 2.6 | 78 | 59.1 ± 18 | 64.1 | 79.9 ± 3.4 | 94.5 | 74.8 ± 6.6 | 86.8 ± 13 | 105 ± 18 |
| COC(=O)Nc1nc2ccc(S(=O)c3ccccc3)cc2[nH]1 (stereo unspecified) [Oxfendazole] | 102 ± 25 | 132 | 113 ± 1.8 | 93.1 | 179 ± 34 | 147 | 95.3 ± 8 | 87 ± 7.4 | 139 ± 8.4 |
| CC(COc1ccccc1)N(CCCl)Cc1ccccc1.Cl (stereo unspecified) [Phenoxybenzamine HCl] | 122 ± 3.3 | 131 | 133 ± 28 | 114 | 150 ± 8.9 | 195 | 104.7 ± 0.72 | 93.9 ± 10 | 191 ± 9.4 |

| Compound | cell viability (HCI01) | cell viability (HCI03) | cell viability (HCI09) | cell viability (HCI11) | cell viability (HCI13) | cell viability (HCI16) | cell viability (UCD52) | cell viability (WHIM2) | cell viability (WHIM30) |
| --- | --- | --- | --- | --- | --- | --- | --- | --- | --- |
| CCOC(=O)CCC(=O)OC1C(OC2C(C)C(OC3CC(C)(OC)C(O)C(C)O3)C(C)C(=O)OC(CC)C(C)(O)C(O)C(C)C(=O)C(C)CC2(C)O)OC(C)CC1N(C)C (stereo unspecified) [Erythromycin Ethylsuccinate] | 105 ± 5.4 | 97.5 | 97.4 ± 21 | 96.1 | 69.6 ± 1.3 | 132 | 87.3 ± 4.6 | 105 ± 20 | 108 ± 16 |
| CC(C)OC(=O)C(C)NP(=O)(OCC1OC(n2ccc(=O)[nH]c2=O)C(C)(F)C1O)Oc1ccccc1 (stereo unspecified) | 85.3 ± 7.8 | 103 | 79.3 ± 11 | 79.5 | 82.5 ± 5.5 | 141 | 84.26 ± 0.3 | 104 ± 7 | 120 ± 5 |
| Cc1ccc(C2OC(CO)C(O)C(O)C2O)cc1Cc1ccc(-c2ccc(F)cc2)s1 (stereo unspecified) [Canagliflozin] | 114 ± 6.5 | 150 | 55.8 ± 27 | 108 | 77.3 ± 21 | 124 | 76 ± 9.2 | 65.5 ± 51 | 110 ± 5.9 |
| Cc1ncc(CO)c(CO)c1O.Cl [Pyridoxine HCl] | 89.2 ± 31 | 121 | 90.1 ± 4.5 | 91.9 | 117 ± 18 | 107 | 99.9 ± 5.3 | 86.6 ± 2.4 | 100 ± 3.4 |
| O=c1sn(-c2cccc3ccccc23)c(=O)n1Cc1ccccc1 [Tideglusib] | 119 ± 20 | 114 | 98.2 ± 11 | 96.3 | 95.7 ± 14 | 94.7 | 78.4 ± 1.8 | 86.22 ± 0.6 | 131 ± 9.7 |
| COc1nc(C)cnc1NS(=O)(=O)c1cccnc1-c1ccc(-c2nnco2)cc1 [Zibotentan (ZD4054)] | 122 ± 15 | 116 | 105 ± 9.6 | 117 | 125 ± 12 | 125 | 97.9 ± 1.1 | 85.7 ± 3.5 | 139 ± 6.9 |
| Cc1onc(-c2ccccc2)c1-c1ccc(S(N)(=O)=O)cc1 [Valdecoxib] | 126 ± 28 | 126 | 85.3 ± 11 | 98 | 109 ± 1.1 | 99.8 | 74 ± 11 | 95.5 ± 4.2 | 78.92 ± 0.35 |
| NCC(=O)CCC(=O)O [5-Aminolevulinic acid HCl] | 79.2 ± 41 | 132 | 89.9 ± 2.3 | 83.2 | 113 ± 24 | 164 | 82.6 ± 7.6 | 129 ± 24 | 146 ± 6.6 |
| CC1(C)OC2COC3(COS(N)(=O)=O)OC(C)(C)OC3C2O1 (stereo unspecified) [Topiramate] | 103 ± 19 | 128 | 95.2 ± 20 | 138 | 133 ± 1.9 | 115 | 78.8 ± 6.2 | 105 ± 16 | 110 ± 5.4 |
| COc1ccc(C=Cc2cc(OC)c(OC)c(OC)c2)cc1OP(=O)([O-])[O-].[Na+].[Na+] [Fosbretabulin (Combretastatin A4 Phosphate (CA4P)) Disodium] | 185 ± 47 | 115 | 110 ± 35 | 115 | 41.7 ± 5.6 | 132 | 86 ± 16 | 111 ± 12 | 104 ± 5.7 |
| O=C(O)CCNC(=O)c1ccc(/N=N/c2ccc(O)c(C(=O)O)c2)cc1 [Balsalazide] | 96.3 ± 18 | 120 | 87.6 ± 1.2 | 91.1 | 120 ± 6.3 | 114 | 93.5 ± 10 | 98.8 ± 15 | 110 ± 6.1 |
| Cn1c(=O)c2c(ncn2CC(O)CO)n(C)c1=O (stereo unspecified) [Dyphylline] | 98.4 ± 7.5 | 122 | 98 ± 15 | 114 | 117 ± 14 | 85.9 | 90.2 ± 3.7 | 104 ± 1.1 | 119 ± 24 |
| COc1cnc(NS(=O)(=O)c2ccc(N)cc2)nc1 [Sulfameter] | 97.7 ± 24 | 142 | 86.1 ± 1.6 | 83 | 93.22 ± 0.58 | 113 | 80.9 ± 21 | 92.2 ± 18 | 95.13 ± 0.27 |
| Cl.Cl.Clc1ccc(Nc2nnc(Cc3ccncc3)c3ccccc23)cc1 [Vatalanib (PTK787) 2HCl] | 136 ± 53 | 104 | 54.7 ± 2.1 | 92.3 | 45.8 ± 8.3 | 76.5 | 55.4 ± 5 | 46 ± 19 | 93.2 ± 2.6 |
| Cc1cc2c(cc1S(N)(=O)=O)S(=O)(=O)CCC2 [Meticrane] | 109 ± 8.8 | 117 | 102 ± 6.3 | 89 | 103 ± 9.6 | 110 | 96.3 ± 10 | 97 ± 7.5 | 80.4 ± 2.8 |
| O=C1Nc2ccc(Cl)cc2C(C#CC2CC2)(C(F)(F)F)O1 (stereo unspecified) [Efavirenz] | 114 ± 16 | 85.9 | 68.9 ± 7.4 | 99.8 | 82.9 ± 7.3 | 108 | 69.5 ± 1.9 | 69.6 ± 46 | 82.3 ± 17 |
| COc1ccc(C(=O)c2ccccc2)c(O)c1 [Oxybenzone] | 120 ± 26 | 141 | 111 ± 15 | 109 | 103 ± 8.8 | 128 | 117 ± 11 | 125 ± 6.8 | 137 ± 22 |
| CC(=O)SC1CC2=CC(=O)CCC2(C)C2CCC3(C)C(CCC34CCC(=O)O4)C12 (stereo unspecified) [Spironolactone] | 109 ± 2.6 | 114 | 73.8 ± 9.1 | 110 | 75.9 ± 6.1 | 64.2 | 79.7 ± 14 | 88.8 ± 8.7 | 113 ± 10 |
| CCCCOc1cc(C(=O)OCCN(CC)CC)ccc1N.Cl [Oxybuprocaine HCl] | 162 ± 33 | 99.6 | 83.9 ± 11 | 88.8 | 95.5 ± 34 | 149 | 90 ± 31 | 126 ± 24 | 189 ± 3.2 |
